# Assay outcomes deposited in PubChem by University of Kansas High Throughput Screening Laboratory.
# Only a selection was taken, and hits are over-represented in it overall.
# Pf apPOL block – Pf-apPOL DNA polymerase inhibition | Recombinant Pf-apPOL, molecular beacon fluorescence, 1.5 h | inhibition, % at 10 µM | actives 0.25% (n = 210,000) | AID 1794808
# mHTT CaM bind – mHTT-calmodulin interaction abrogation; P42858; AlphaScreen His-mHTT/GST-CaM binding, luminescence; inhibition, % at 15 µM; actives 3.6% (n = 190,000); AID 1671202;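 note: 0% = both proteins with DMSO and 100% = one protein alone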
# Target sequence (P42858 whole entry, looked up, stated change not applied): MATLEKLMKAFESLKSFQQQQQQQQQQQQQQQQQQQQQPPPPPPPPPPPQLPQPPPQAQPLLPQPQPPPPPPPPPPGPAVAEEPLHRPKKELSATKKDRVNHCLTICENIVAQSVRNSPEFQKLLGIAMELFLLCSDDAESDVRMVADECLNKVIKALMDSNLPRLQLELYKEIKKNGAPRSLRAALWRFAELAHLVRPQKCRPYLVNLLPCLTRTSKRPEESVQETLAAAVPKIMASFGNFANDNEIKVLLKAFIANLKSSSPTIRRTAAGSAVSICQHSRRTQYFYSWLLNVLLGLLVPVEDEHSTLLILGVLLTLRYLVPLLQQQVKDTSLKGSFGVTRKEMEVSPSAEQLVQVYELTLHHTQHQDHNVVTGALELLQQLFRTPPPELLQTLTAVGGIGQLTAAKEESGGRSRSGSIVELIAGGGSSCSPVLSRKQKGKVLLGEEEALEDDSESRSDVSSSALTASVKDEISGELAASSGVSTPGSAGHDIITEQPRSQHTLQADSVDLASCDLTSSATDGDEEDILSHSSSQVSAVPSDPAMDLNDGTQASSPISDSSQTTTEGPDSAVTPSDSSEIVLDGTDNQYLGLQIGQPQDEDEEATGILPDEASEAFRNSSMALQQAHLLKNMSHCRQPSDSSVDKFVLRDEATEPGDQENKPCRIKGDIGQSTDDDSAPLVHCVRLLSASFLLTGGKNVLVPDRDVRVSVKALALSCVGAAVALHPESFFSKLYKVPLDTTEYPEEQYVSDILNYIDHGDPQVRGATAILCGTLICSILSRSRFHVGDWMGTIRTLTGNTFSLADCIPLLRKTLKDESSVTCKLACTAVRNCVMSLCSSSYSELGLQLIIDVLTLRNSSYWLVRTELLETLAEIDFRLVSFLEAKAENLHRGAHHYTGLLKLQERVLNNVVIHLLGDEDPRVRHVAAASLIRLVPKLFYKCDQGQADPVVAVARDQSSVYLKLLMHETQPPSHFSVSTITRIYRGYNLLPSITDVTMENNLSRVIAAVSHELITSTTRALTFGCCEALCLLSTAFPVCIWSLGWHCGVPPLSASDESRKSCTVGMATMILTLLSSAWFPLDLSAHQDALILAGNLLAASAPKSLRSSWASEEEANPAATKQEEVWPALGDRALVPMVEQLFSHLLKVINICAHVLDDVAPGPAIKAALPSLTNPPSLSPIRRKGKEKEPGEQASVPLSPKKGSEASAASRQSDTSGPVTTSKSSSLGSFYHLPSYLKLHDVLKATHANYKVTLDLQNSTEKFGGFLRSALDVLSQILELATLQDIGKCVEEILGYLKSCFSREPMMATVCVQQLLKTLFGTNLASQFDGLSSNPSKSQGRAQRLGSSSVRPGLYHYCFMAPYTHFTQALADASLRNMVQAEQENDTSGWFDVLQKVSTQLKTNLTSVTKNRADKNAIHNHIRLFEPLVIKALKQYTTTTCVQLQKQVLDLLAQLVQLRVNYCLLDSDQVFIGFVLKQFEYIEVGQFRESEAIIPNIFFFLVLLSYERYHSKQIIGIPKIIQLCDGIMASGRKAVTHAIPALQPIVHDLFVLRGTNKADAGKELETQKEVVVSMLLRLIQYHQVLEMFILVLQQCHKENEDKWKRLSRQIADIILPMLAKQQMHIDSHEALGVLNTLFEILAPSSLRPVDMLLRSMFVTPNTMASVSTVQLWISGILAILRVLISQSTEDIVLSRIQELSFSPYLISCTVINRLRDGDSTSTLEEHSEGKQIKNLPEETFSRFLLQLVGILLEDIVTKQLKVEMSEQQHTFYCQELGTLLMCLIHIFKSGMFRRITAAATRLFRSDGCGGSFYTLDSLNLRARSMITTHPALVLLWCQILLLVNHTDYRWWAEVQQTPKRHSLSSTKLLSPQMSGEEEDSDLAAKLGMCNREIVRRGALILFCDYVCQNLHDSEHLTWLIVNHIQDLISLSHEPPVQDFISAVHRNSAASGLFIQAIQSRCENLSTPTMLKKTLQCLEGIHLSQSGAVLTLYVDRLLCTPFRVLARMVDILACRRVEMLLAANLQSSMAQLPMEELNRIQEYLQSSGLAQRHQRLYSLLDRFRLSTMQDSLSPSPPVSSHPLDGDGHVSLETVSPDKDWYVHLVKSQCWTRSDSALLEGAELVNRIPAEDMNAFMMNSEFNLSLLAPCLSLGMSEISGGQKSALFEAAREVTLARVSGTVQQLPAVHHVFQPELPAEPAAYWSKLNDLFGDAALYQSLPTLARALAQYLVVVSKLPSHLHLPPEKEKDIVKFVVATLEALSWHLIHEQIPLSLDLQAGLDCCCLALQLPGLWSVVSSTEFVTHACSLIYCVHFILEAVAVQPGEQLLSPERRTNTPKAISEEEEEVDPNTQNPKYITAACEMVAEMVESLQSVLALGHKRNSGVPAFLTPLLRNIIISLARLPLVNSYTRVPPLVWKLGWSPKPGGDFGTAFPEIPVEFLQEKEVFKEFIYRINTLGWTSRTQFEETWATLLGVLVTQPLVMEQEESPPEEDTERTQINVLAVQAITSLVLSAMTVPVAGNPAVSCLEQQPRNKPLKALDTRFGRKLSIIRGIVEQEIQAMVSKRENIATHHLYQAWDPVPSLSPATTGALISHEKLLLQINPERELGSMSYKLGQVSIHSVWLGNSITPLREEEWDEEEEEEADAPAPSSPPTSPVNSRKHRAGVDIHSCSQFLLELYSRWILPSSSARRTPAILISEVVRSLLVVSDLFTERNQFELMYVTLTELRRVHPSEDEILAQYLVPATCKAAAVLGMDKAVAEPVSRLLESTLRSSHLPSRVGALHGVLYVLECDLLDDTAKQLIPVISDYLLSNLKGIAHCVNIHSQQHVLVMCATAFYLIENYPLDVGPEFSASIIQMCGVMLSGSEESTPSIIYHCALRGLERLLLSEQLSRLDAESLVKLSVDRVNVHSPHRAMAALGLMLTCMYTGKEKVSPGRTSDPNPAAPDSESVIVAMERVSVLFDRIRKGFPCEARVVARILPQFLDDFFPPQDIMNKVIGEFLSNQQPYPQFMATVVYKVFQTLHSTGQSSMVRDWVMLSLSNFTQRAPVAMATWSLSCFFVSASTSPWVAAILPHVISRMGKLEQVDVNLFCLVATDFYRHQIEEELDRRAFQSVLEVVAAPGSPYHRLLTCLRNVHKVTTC
# * marks the source's active call; other numbers are inactive results; nt = not tested or not shown; ! = not confirmed by another sample. Cut-off read from the data, not from the text of the source: active = inhibition above about 50%; inactive = the rest.
SMILES,Pf apPOL block,mHTT CaM bind
CC(=O)n1c2c(c3ccccc31)OC(N)=C(C#N)C2c1ccc(C(C)C)cc1 (centres undefined),4.0,50.0*
COc1ccccc1OCC(=O)NCc1ccccn1,-7.9,15.0
C=C1OC(n2cc(C)c(=O)[nH]c2=O)CC1O (centres undefined),nt,-4.9
COc1ccc(CCC(=O)Nc2cc(-c3cccnc3)no2)cc1,-7.9,2.5
O=[N+]([O-])c1ccc2[nH]c3c(c2c1)CCCC3NC1Cc2ccccc2C1 (centres undefined),-1.5,92.9*
O=[N+]([O-])c1cc([N+](=O)[O-])c2cc(-c3ccco3)[nH]c2c1,nt,52.8*
CCCCC[C@@H](C)N1C[C@@H](COCc2ccccc2)Oc2cc(N3CCC[C@@H]3CO)ccc2S1(=O)=O,-5.5,21.9
O=C1Nc2ccccc2C1=Nc1ccc(C(=O)O)cc1,-0.4,1.0
O=C1C(=Cc2ccc(Br)cc2)Oc2c1ccc1c2CN(Cc2cccnc2)CO1,-31.4,83.2*
COc1ccc(C2=NC3(CCCCC3)N(CC(=O)Nc3ccc(F)c(F)c3)C2=O)cc1,-6.0,98.1*
Cc1ccc(Cl)cc1N1CCN(C(=O)Cc2c(C(=O)O)[nH]c3ccc(Cl)cc23)CC1,-0.1,98.0*
CCSc1nnc(-c2nn(C)c3c2CN(C(=O)c2cccc(C)c2)CC3)n1C,-0.3,-3.6
Cn1nc(C(=O)NCc2ccc(Cl)cc2)c2c1CCN(C(=O)C1CCCC1)C2,-10.2,92.3*
COc1ccc(CNCc2cc3c(cc2[N+](=O)[O-])OCO3)cc1,-9.4,9.0
COC(=O)c1ccccc1NC(=O)c1nc(-c2cccc(F)c2)n2c1CCCCC2,1.3,3.0
O=C1CC(c2ccc3c(c2)OCO3)CC2=C1C(c1ccc3c(c1)OCO3)Nc1ccccc1N2 (centres undefined),-2.3,27.0
O=C(CC(c1ccccc1)c1ccccc1)NCCn1nc(-c2ccc(F)cc2)ccc1=O,-13.0,94.8*
Cc1cc2c(cc1S(N)(=O)=O)n(C)c(=O)n2C,11.9,-4.0
O=S(=O)(c1ccccc1)c1nc(Cc2ccccc2)oc1N1CCCCCC1,68.0*,23.0
Cc1cccc(S(=O)(=O)N2CC3CN(C(=O)c4cccc(F)c4)CC(C2)O3)c1,-1.7,-0.9
CCN(Cc1nonc1C)C(=O)C(C)n1cc([N+](=O)[O-])cn1 (centres undefined),nt,-3.6
O=C(c1cccc(Oc2cc(-c3ccccc3)ncn2)c1)N1CCCC1,60.4*,70.3*
CCCCN(C)S(=O)(=O)c1ccc(C(=O)Nc2nc(-c3ccccn3)cs2)cc1,1.7,86.0*
COc1ccccc1NC(=O)c1cc2c(n1C)CCN(Cc1ccc(C)cc1)C2,-3.9,24.9
CN1CCN(C(=O)c2cncc(-c3ccc(Oc4ccccc4)cc3)c2)CC1,-1.5,17.3
SMILES,Pf apPOL block,mHTT CaM bind
Nc1ccc(C(=O)c2ccccc2)cc1[N+](=O)[O-],-3.4,5.1
COc1cc(OC)c2ccc(=O)oc2c1C(CCN1CCCC(C)C1)c1ccc(N(C)C)cc1 (centres undefined),-1.1,54.1*
COc1ccc(C(=O)N2CCC(c3noc(N)c3C)CC2)c(OC)c1,-5.2,13.0
CC1=NN(c2ccccc2)C(=O)/C1=C/c1ccc(N(C)C)c(Br)c1,3.0,65.0*
O=C(CCn1ccc(=O)[nH]c1=O)N1CCC(COCc2ccccc2)CC1,2.8,-4.4
N#CC1=C(N)Oc2c(C=Nc3ccccc3)ccc(O)c2C1c1ccc([N+](=O)[O-])cc1 (centres undefined),2.9,35.0
O=C(Nc1nccs1)c1ccc2nc(-c3ccco3)c(-c3ccco3)nc2c1,1.5,93.1*
CC(=O)N1CCC2(CC1)C1CN(C(C)=O)CC=C1C(C#N)=C(N)C2(C#N)C#N (centres undefined),-13.1,-8.1
Cn1cc(-c2nc(C(=O)NCc3cccc(F)c3)cs2)c2cccnc21,2.5,91.1*
CCCC(=O)Nc1nnc(SCc2ccc(Br)cc2)s1,-1.9,-10.4
O=C1OC(c2ccc(Cl)cc2)=C/C1=C\c1ccccc1,-18.6,7.0
CC(=O)c1ccc(NS(=O)(=O)c2ccc3[nH]c4c(c3c2)CCCCC4)cc1,-1.3,70.3*
CCN(CC)C1C(=O)Nc2ccc(Br)cc2C1c1ccccc1Cl (centres undefined),13.1,94.0*
COc1cc(NC(=O)N2CCc3cn(C)c4cccc(c34)C2)cc(OC)c1,-1.1,-1.6
CCOc1ccc(N/C=C/C(=O)c2cccs2)c([N+](=O)[O-])c1,-5.0,37.6
O=C(Nc1nccs1)C1CCN(C(=O)c2ccc(Cn3ccnc3)cc2)CC1,-0.7,-3.2
COc1cc(OC)c(OC)cc1CN1CCN(C(=O)c2cccnc2)CC1,-1.3,3.0
CCc1oc2cc(O)ccc2c(=O)c1-c1nc2ccccc2n1C,-2.4,0.0
Cc1ccc(C2=C(c3ccccc3)C(=O)C(c3ccccc3)=C2c2ccc(Cl)cc2)cc1,-4.2,nt
COCC(=O)N1CCc2cc(-c3csc(C)n3)ccc21,4.5,13.2
CCOc1ccc(C(=O)NCC2Cc3cc(F)ccc3O2)cc1 (centres undefined),-2.2,-6.5
CSc1ccccc1C(=O)N1CCN(Cc2nc(-c3ccc(F)cc3)cs2)CC1,-12.8,7.4
Cc1ccc(NC(=O)CN2CCc3ccccc3C2C(=O)N2CCCC2)cc1Cl (centres undefined),-4.3,64.1*
COc1cc(OC)c(OC)cc1C=C1Oc2c(ccc3c2CN(Cc2ccccn2)CO3)C1=O,-52.5,97.4*
COc1ccc(/C=C2\C(=O)NN(c3ccc(Cl)c(Cl)c3)C2=O)cc1,-4.6,5.0
SMILES,Pf apPOL block,mHTT CaM bind
Nc1cccc2c1NC(c1ccc(Cl)cc1)C1CCCC21 (centres undefined),-4.4,90.3*
Cn1nc(C(=O)NCc2ccccc2)c2c1CCN(C(=O)C1CCC1)C2,-8.6,36.3
Cc1c(CNC(=O)Nc2cccc(Cl)c2)sc2ccccc12,-1.7,nt
O=C(Oc1ccc(CCC=CCCc2ccc(OC(=O)c3ccccc3)cc2)cc1)c1ccccc1,4.1,nt
Cn1cc2c3c(cccc31)CN(C(=O)C1CCCC1)CC2,-3.8,39.0
COc1ccccc1C(=O)NCCn1cc(SCC(N)=O)c2ccccc21,-0.2,4.3
O=C1C(=Cc2ccc3c(c2)OCO3)Oc2c1ccc1c2CN(Cc2ccccn2)CO1,-37.5,100.2*
O=C(N1CCN(c2cccc(Cl)c2)CC1)C1(S(=O)(=O)c2ccc(Cl)cc2)CC1,-5.0,13.0
CN(C)S(=O)(=O)c1ccc(C(=O)N2CCC(C(=O)Nc3nccs3)CC2)cc1,-2.6,-20.9
COCCNC(=O)C1CCN(c2cccc(Cl)c2)C1=O (centres undefined),0.8,-6.3
CC[C@@H]1C(c2cccc(C)c2)=NN(c2ccccc2)[C@H]1C(=O)N1CCOC1=O,-3.8,-21.6
CCCCNC(=O)c1cn(C2CCCCC2)c(=O)c2c1c1ccccc1n2C,0.6,14.0
CCC(CO)N=Cc1c(O)n(-c2c(Cl)cccc2Cl)c2ccccc12 (centres undefined),-1.3,83.0*
COc1ccc(C2CC(c3cccc(Br)c3)Nc3ncnn32)cc1 (centres undefined),-1.6,32.0
O=C(c1cc2ccccc2o1)N1CCN(c2ccc(C(F)(F)F)cc2[N+](=O)[O-])CC1,17.3,47.0
CC1(C)C2CCC1(C)C(OCC(O)CN1CCCCC1)C2 (centres undefined),-2.1,-4.1
Cc1ccc(-c2cc(O)cc3sc(=O)oc23)cc1C,8.5,79.0*
O=c1oc2c(-c3ccc([N+](=O)[O-])cc3)cc(O)cc2s1,2.2,8.6
Cc1c(Cl)cccc1NC(=O)Cn1cc2c(n1)CCCCC2,-5.9,-1.8
